Assay in all cases: NCI-60 one-dose screen, 48 h (100 = growth as untreated, 0 = no growth, -100 = all killed)
Details in all cases: 10 µM

Experiment [1] has as its system NCI-H23 lung.
Experiment [2] concerns NCI-H226 lung.
Experiment [3] has as its system HOP-62 NSCLC.
Experiment [4] deals with NCI-H460 lung.
Experiment [5] relates to HOP-92 NSCLC.
For experiment [6], the system named is NCI-H522 lung.
In experiment [7] the test system is A549/ATCC NSCLC.
In experiment [8] the test system is 786-0 renal.
The test system of experiment [9] is COLO 205 colon.
The subject of experiment [10] is DU-145 prostate.
In experiment [11] the test system is K-562 leukemia.
In experiment [12] the test system is MALME-3M melanoma.
In experiment [13] the test system is MDA-MB-231 breast.
In experiment [14] the test system is RXF 393 renal.
In experiment [15] the test system is SF-268 CNS.
Experiment [16] concerns SF-295 CNS.
The subject of experiment [17] is SF-539 CNS.
Experiment [18] has as its system UACC-257 melanoma.
Experiment [19] relates to M14 melanoma.

SMILES strings stand for the structures. The panel holds about 83,000 compounds, 20% with a hit somewhere; the sample as a whole holds those more often.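 How to read the values: 0–100, growth inhibition (40 = 60% inhibited); 0, no net growth; -100 to 0, cell death (-40 = 40% of starting cells died; -100 = all dead).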 Values without a mark were called inactive. Activity calls are given as the source filed them. How the source made its calls: active means growth percent below 10; inactive means the rest.

With `COc1ccc(-c2cc(-c3ccccc3)nc(SCCCC(=O)NO)n2)cc1`, the growth in experiment [1] was -33.3% (active); in experiment [2], -8.31% (active); in experiment [3], -20% (active); in experiment [4], -10.3% (active); in experiment [5], -13.4% (active); in experiment [6] it was -7.67% (active). Besides, the growth in experiment [7] is -2.46% (active); in [8], -13.5% (active); in experiment [9] it was -22.6% (active); in experiment [10] it was 1.16% (active); in [11], 6.74% (active); in [12], -9.2% (active). The growth is -0.784% (active) in experiment [13]; -40.8% (active) in experiment [14]; -18.8% (active) in experiment [15]; -39.6% (active) in [16]; 0.299% (active) in experiment [17]; -3.3% (active) in experiment [18]. In addition, the growth in experiment [19] is -21.8% (active).
Take `O=C(CSc1nccc(Nc2cccc3ccccc23)n1)c1ccc(Cl)cc1`: the growth is 79.6% in experiment [1]; 84.8% in experiment [2]; 81.9% in [3]; 99.5% in experiment [4]; 82.5% in [5]; 81.9% in experiment [6]. Also, the growth was 87.7% in experiment [7]; 102% in experiment [8]; 108% in [9]; 116% in [10]; 84.3% in experiment [11]; 101% in experiment [12]. In addition, the growth in experiment [13] was 79.1%; in [14] it was 106%; in experiment [15], 95%; in experiment [16], 95%; in experiment [17] it was 94.5%; in experiment [18] it was 109%. For the same compound, in experiment [19], the growth is 85.8%.
Take `CN(C)CCCOc1cccc(NC2=C(Cl)C(=O)C(Nc3cccc(OCCCN(C)C)c3)=C(Cl)C2=O)c1`: the growth in experiment [1] was -67.1% (active); in experiment [2] it was -70% (active); in experiment [3], -85.1% (active); in experiment [4], 38.3%; in experiment [5] it was -74.3% (active); in [6] it was -79.5% (active). For the same compound, the growth in experiment [7] is 52%; in experiment [8], -94.2% (active); in [9], -79.7% (active); in [10] it was -97.7% (active); in experiment [11], -29.7% (active); in [12], -74.8% (active). Besides, the growth is -73.6% (active) in experiment [13]; -88.8% (active) in experiment [14]; -62.6% (active) in [15]; 64.3% in experiment [16]; -77.7% (active) in experiment [17]; -90.1% (active) in experiment [18]. The growth in [19] is -75.6% (active).
For the compound `COc1cc2cc(Oc3ccc(NC(=O)Nc4ccc(C(F)(F)F)cc4)cc3)c(C)nc2cc1OC`, the growth in experiment [1] is 79.3%; in experiment [2], 20.9%; in experiment [3], 18.8%; in [4], 42.8%; in [5], 56.3%; in experiment [6], 63.2%. Besides, the growth in experiment [7] is 32.4%; in experiment [8], 74.9%; in experiment [9], 40.4%; in experiment [10], 71.4%; in experiment [11], 57.1%; in experiment [12], 82.9%. Also, the growth in [13] is 80.9%; in experiment [14], 6.29% (active); in experiment [15] it was 79.3%; in [16], 56%; in experiment [17], 96.9%; in experiment [18], 66.5%. The growth in experiment [19] was 95.2%.
`COc1cc(-c2nn(-c3cccc(NC(=O)NCCNC(=O)c4ccccc4)c3)cc2-c2ccncc2)ccc1Cl`: the growth is 19.7% in experiment [1]; 9.31% (active) in experiment [2]; 26.4% in experiment [3]; 13.5% in experiment [4]; -0.717% (active) in experiment [5]; 0.745% (active) in experiment [6]. Also, the growth in [7] was 24.2%; in experiment [8] it was -50.6% (active); in experiment [9], 2.08% (active); in [10] it was 23%; in experiment [11], 5.31% (active); in experiment [12] it was -9.9% (active). The growth was 25.9% in experiment [13]; -23.4% (active) in experiment [14]; 27.7% in experiment [15]; -56.9% (active) in experiment [16]; -12.9% (active) in experiment [17]; 17.1% in [18]. In addition, the growth in [19] is -5.48% (active).
For the compound `CCOC(=O)CC(S(=O)(=O)c1ccccc1)S(=O)(=O)c1ccccc1`, the growth is 98.3% in [1]; 95.7% in experiment [2]; 109% in experiment [3]; 103% in [4]; 89.7% in experiment [5]; -11.9% (active) in [6]. The growth is 95.3% in [7]; 115% in experiment [8]; -87.1% (active) in experiment [9]; 111% in experiment [10]; 78.7% in [11]; 39.8% in experiment [12]. For the same compound, the growth was 109% in experiment [13]; 57.5% in [14]; 101% in experiment [15]; 108% in experiment [16]; 104% in [17]; 89.6% in experiment [18]. In experiment [19], the growth is 115%.
As to `CCOC(=O)c1cc(C(=O)c2ccc(F)cc2F)n2ccccc12`, the growth in experiment [1] is 101%; in experiment [2], 88.2%; in experiment [3], 88.6%; in experiment [4] it was 97.5%; in experiment [5], 47.1%; in experiment [6], 70.1%. In addition, the growth is 86% in experiment [7]; 90.6% in [8]; 110% in [9]; 105% in experiment [10]; 85.9% in [11]; 120% in experiment [12]. For the same compound, the growth in [13] is 79.9%; in experiment [14], 99.3%; in experiment [15] it was 85.7%; in experiment [16], 94.7%; in [17], 95.2%; in experiment [18], 93.4%. The growth in [19] is 108%.
In the case of `NS(=O)(=O)Oc1ccc(-c2ccc3sccc3c2)cc1`, the growth was 94.2% in experiment [1]; 88.1% in experiment [2]; 104% in experiment [3]; 103% in [4]; 104% in [5]; 87.1% in experiment [6]. For the same compound, the growth in [7] was 98.3%; in experiment [8], 106%; in [9], 114%; in experiment [10] it was 104%; in experiment [11], 96.9%; in [12], 106%. In addition, the growth in [13] was 90%; in experiment [14] it was 100%; in [15], 102%; in [16], 97.2%; in [17] it was 98.9%; in experiment [18], 104%. For the same compound, the growth in experiment [19] is 100%.

Values taken from PubChem BioAssay (NCI).
